Assay [1] in a line: SK-BR-3 cell growth inhibitors, pilot screen, 24 h, human (AID 572).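 Also: compound exposure lasted between 18 and 24 h rather than exactly 24 h; 100% = carrier-treated control wells.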 The note with it: SK-BR-3 viability, CellTiter-Glo luminescence, at 10 µM, stronger effect = lower value. (Cellular ATP, detected with luciferase, serves as a proxy for viable cell number.)
Assay [2] in a line: HUVEC growth inhibition – cell-based, human, primary screen (AID 575;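 active = viability at or below 30% in both replicate assays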;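 also: 100% = median of untreated cell wells with 0.1% DMSO on each plate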). The conditions noted are these: HUVEC proliferation, CellTiter-Glo luminescence, 72 h; at 10 µM; stronger effect = lower value.
Assay [3] can be described thus: growth inhibitors of H69AR lung tumor, primary screen, human, duplicate replicates (AID 580;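 active = viability at or under a set limit in both replicates, limit being median viability minus 3 SD, cut at about 48% in these data, passing the limit was not always enough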;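 also: 100% = mean luminescence of untreated wells and 0% = no signal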). The conditions noted are these: H69AR lung tumor cells viability, ATP luminescence, 72 h; at 10 µM; stronger effect = lower value.
A short description of assay [4]: reversal of MRP1-mediated doxorubicin resistance, pilot screen, H69AR cells, doxorubicin co-treatment (AID 601;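 active = viability loss from added drug above about 55%, and viability with drug at most 40%, in both replicates, limit read from the data, passing the limit was not always enough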). The note with it: CellTiter-Glo, 72 h, at 10 µM; for differential viability (reversal): stronger effect = higher value.
A short description of assay [5]: 384-well plate pilot, post-Golgi transport modulator project, inhibition of yeast transport mutant growth (AID 636; in the data active = inhibition above about 31%). The conditions noted are these: absorbance 615 nm, about 18 h, stronger effect = higher value.
The nature of assay [6]: growth suppression of yeast trafficking mutant, preliminary HTS, modulators of trafficking downstream of Golgi apparatus project, 1536-format plate, OD 615 nm (AID 637; in the data active = inhibition above about 30%). The conditions noted are these: yeast transport mutant growth, absorbance 615 nm, 18 h; stronger effect = higher value.
Assay [7] is described as follows: OD615 S. cerevisiae growth inhibition, permissive medium, pilot counter-assay, permissive growth control for S. cerevisiae lifespan shortening project (AID 705;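 active = growth inhibition above 25% in both replicates, a cutoff set 3 SD above the mean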). The note with it: OD615, 24 h, at 10 µM, stronger effect = higher value.
A short description of assay [8]: Restrictive medium S. cerevisiae growth inhibition, OD615, pilot screen of yeast lifespan reduction project, restrictive growth control (AID 706;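 active = growth inhibition above a set limit, 3 SD over mean compound inhibition, in both replicates, cut at about 43% in these data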;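 also: modified DeaD lifespan yeast strain shifted to restrictive glucose medium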). The note with it: OD615, 48 h, at 10 µM, stronger effect = higher value.
The nature of assay [9]: viability gain of MRP-1-high H69AR cells under doxorubicin, pilot screen, MRP-1 activator project, CellTiter-Glo, duplicate (AID 807;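 active = viability increase at or above a cutoff of the median across tested compounds plus 3 SD, cut at about 8.5% in these data, passing the limit was not always enough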;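 also: compound pretreatment 18-22 h then 72 h combined with doxorubicin; 0% = doxorubicin alone and 100% = vehicle without doxorubicin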). The conditions noted are these: H69AR viability with doxorubicin, CellTiter-Glo luminescence; at 10 µM; stronger effect = higher value.
Assay [10] can be described thus: growth suppression of beta-catenin knockout HCT116, pilot screen, human colon tumor cells (AID 823;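 active = cell viability at or below a set limit in both duplicate runs, the limit being the all-compound median minus 4 SD, cut at about 23% in these data, passing the limit was not always enough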;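 also: 0% = wells killed by 20 µM Hyamine and 100% = untreated DMSO cell wells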). The note with it: CellTiter-Glo, 60 h, at 10 µM, stronger effect = lower value.
A short description of assay [11]: growth suppression of PTEN-deleted HCT116, pilot screen, cell-based, HCT116 clonal line, CellTiter-Glo (AID 824;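 active = viability at or below 27.92% in each of two runs, the all-compound median minus 4 SD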;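 also: 0% = 20 µM Hyamine control and 100% = vehicle cell control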). The note with it: 60 h, at 10 µM, stronger effect = lower value.
The nature of assay [12]: inhibitors of the yeast RAM network, pilot screen, dse1pr::URA3 reporter, 5-FOA selection (AID 869;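 active = inhibition over a set limit, the all-compound mean plus 3 SD, in both replicate runs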;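 also: 0% = DMSO wells with no growth and 100% = 10 µM 1-NA-PP1 with full growth; RAM network block rescues cells from 5-FOA so hits raise OD615 growth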). The note with it: S. cerevisiae dse1pr::URA3 5-FOA growth, OD615, 2 d; at 10 µM; stronger effect = higher value; strain carries analog-sensitive mutant Cbk1 kinase.
Where [13] appears, read: H69AR cells + 2 uM doxorubicin, measured here: viability with 2 uM doxorubicin, stronger effect = lower value.
Setting [14] is: H69AR cells, compound alone cytotoxicity.

Each structure is given as a SMILES string. Inconclusive results are not listed. Activity calls are given as the source filed them.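 The calls were made as follows, unless noted: active = viability at or below 10% of carrier control in both of two separate runs; inconclusive = viability at or below 10% in only one of the two runs; inactive = the rest.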

The results in this text go back to PubChem BioAssay.

The viability is a read-out of living cells in per cent, often relative to untreated cells. A word on the inhibition: it is the change of the read-out against control, counted positive when it falls. Take `COc1cccc(Nc2nnc(SCC(=O)N3CC(C)OC(C)C3)s2)c1` (stereo unspecified): the viability in assay [1] was 92% (inactive); in [2], 75.3% (inactive); in [3], 102% (inactive); in assay [4] (setting [13]), 99.1%; in [4] (setting [14]), 102%. The differential viability (reversal) in assay [4] (H69AR cells + 2 uM doxorubicin) is 2.69% (inactive). Moreover, the inhibition is -2.4% (inactive) in [5] and -0.36% (inactive) in [6].
As to `Cc1ccc2c(C)nc(NC3=NCN(C(C)C)CN3)nc2c1`, the viability in assay [1] is 106% (inactive); in [2], 94.3% (inactive); in assay [3] it was 84.3% (inactive); in assay [4] (setting [13]), 99.7%; in [4] (setting [14]), 84.3%. Further, the differential viability (reversal) in assay [4] (H69AR cells + 2 uM doxorubicin) was -15.4% (inactive). Further, the inhibition in assay [5] is -5.89% (inactive); in assay [6], 0.48% (inactive).
Turning to `CCc1noc(C)c1C(=O)NCCc1ccc(OC)c(OC)c1`, the viability in assay [1] was 87% (inactive); in assay [2] it was 104% (inactive); in [3], 104% (inactive); in assay [4] (setting [13]), 87%; in [4] (setting [14]), 104%. In addition, the differential viability (reversal) in [4] (H69AR cells + 2 uM doxorubicin) is 16.7% (inactive). The inhibition is -8.49% (inactive) in [5] and 2.58% (inactive) in assay [6].
As for `CCCc1cc(=O)[nH]c(=S)[nH]1`, the viability in [1] is 101% (inactive); in assay [2], 97% (inactive); in assay [3], 84% (inactive); in assay [4] (setting [13]) it was 81.2%; in assay [4] (setting [14]), 84%. Further, the differential viability (reversal) in assay [4] (H69AR cells + 2 uM doxorubicin) is 2.76% (inactive). The inhibition in [5] was 0.78% (inactive); in assay [6], 0.17% (inactive).
For `O=C(NC(C(=O)c1ccccc1)N1CCOCC1)c1cccs1` (stereo unspecified), the viability in [1] was 87% (inactive); in [2], 100% (inactive); in assay [3], 96% (inactive); in [4] (setting [13]) it was 81%; in assay [4] (setting [14]), 96%. For the same molecule, the differential viability (reversal) in [4] (H69AR cells + 2 uM doxorubicin) was 15% (inactive). Further, the results for the inhibition in assay [5] and in assay [6] were -1.22% (inactive) and -4.36% (inactive), respectively.
Take `O=C(c1ccco1)N1CCN(CCCCN2C(=O)c3ccccc3C2=O)CC1`: the viability is 102% (inactive) in [1]; 90.5% (inactive) in assay [2]; 79.9% (inactive) in assay [3]; 92.2% in assay [4] (setting [13]); 79.9% in assay [4] (setting [14]). The differential viability (reversal) in assay [4] (H69AR cells + 2 uM doxorubicin) was -12.3% (inactive). Besides, the inhibition in assay [5] was -1.04% (inactive); in [6] it was 0.32% (inactive).
Take `CCOC(=O)c1ccc(COC(=O)c2cc3ccccc3oc2=O)o1`: the viability is 114% (inactive) in [1]; 114% (inactive) in assay [2]; 114% (inactive) in [3]; 93.1% in assay [4] (setting [13]); 114% in assay [4] (setting [14]). Further, in assay [4] (H69AR cells + 2 uM doxorubicin), the differential viability (reversal) was 20.8% (inactive). The values for the inhibition in [5] and in assay [6] were -5.89% (inactive) and 0.65% (inactive), respectively.
Take `CCCCCCCCCCCCCCCC(O)C(N)CO` (stereo unspecified): the viability is 60% (inactive) in assay [1], 2.65% (active) in assay [2], 1.44% in assay [4] (setting [13]) and 1.42% in [4] (setting [14]). In assay [4] (H69AR cells + 2 uM doxorubicin), the differential viability (reversal) is -0.02% (inactive).
In the case of `CC1(C)Cc2c(C#N)c(SCCC#N)nc(N3CCOCC3)c2CS1`, the results for the viability in [1], in assay [2] and in assay [3] were 83% (inactive), 86.6% (inactive) and 84.2% (inactive), respectively. The inhibition in [5] is -3.42% (inactive); in assay [6], -4.84% (inactive).
For the molecule `CCN(CC)CCCNc1oc(-c2cccc(Cl)c2)nc1C#N`, the viability was 113% (inactive) in [1]; 74.7% (inactive) in [2]; 76.6% (inactive) in [3]; 77% in assay [4] (setting [13]); 76.6% in [4] (setting [14]). For the same molecule, the differential viability (reversal) in assay [4] (H69AR cells + 2 uM doxorubicin) is -0.39% (inactive). The inhibition in assay [5] was -4.55% (inactive); in assay [6] it was -0.67% (inactive).
On to `CCCNC(=O)c1cc(-c2ccco2)on1`, for which the viability in assay [1] is 77% (inactive); in assay [2], 88.3% (inactive); in [3], 97.4% (inactive). In addition, the figures for the inhibition in assay [5] and in assay [6] were -1.87% (inactive) and 2.73% (inactive), respectively.
Consider `CC(=O)Nc1ccc(Cc2ccncc2)cc1`, for which the viability in assay [1] is 105% (inactive); in assay [2] it was 90.2% (inactive); in assay [3] it was 96.1% (inactive); in [4] (setting [13]), 87.3%; in assay [4] (setting [14]), 96.1%. Besides, the differential viability (reversal) in assay [4] (H69AR cells + 2 uM doxorubicin) was 8.84% (inactive). Moreover, the figures for the inhibition in [5] and in assay [6] were -4.8% (inactive) and -4.36% (inactive), respectively.
Turning to `CC1CCCCN1C(=O)Cn1nnc(-c2cccnc2)n1` (stereo unspecified), the viability in assay [1] is 92% (inactive); in [2], 97.2% (inactive); in [3], 103% (inactive); in assay [4] (setting [13]), 94.6%; in assay [4] (setting [14]), 103%. Further, in assay [4] (H69AR cells + 2 uM doxorubicin), the differential viability (reversal) was 8.68% (inactive). For the same molecule, the figures for the inhibition in assay [5] and in assay [6] were -7.81% (inactive) and -1.13% (inactive), respectively.
For `CC(=O)[C@H]1CC[C@H]2[C@@H]3CCC4=CC(=O)CC[C@]4(C)[C@H]3CC[C@]12C`, the viability in [1] is 93% (inactive); in assay [2], 49.4% (inactive); in assay [4] (setting [13]), 50.5%; in assay [4] (setting [14]), 47.2%. The differential viability (reversal) in [4] (H69AR cells + 2 uM doxorubicin) is -3.29% (inactive). The inhibition in assay [5] is 5.06% (inactive); in assay [6], -1% (inactive).
`CCN(CC)c1ccc2c(c1)CCCN2`: the viability in assay [1] is 86.5% (inactive); in assay [2], 95.9% (inactive); in assay [4] (setting [13]), 56.6%; in assay [4] (setting [14]), 43.4%. In addition, the differential viability (reversal) in [4] (H69AR cells + 2 uM doxorubicin) was -13.2% (inactive). Besides, the figures for the inhibition in assay [5] and in assay [6] were -4.21% (inactive) and 1.64% (inactive), respectively.
`COc1ccc(OC)c(S(=O)(=O)Nc2ccccc2SC)c1`: the viability was 72% (inactive) in assay [1]; 83.7% (inactive) in assay [2]; 100% (inactive) in assay [3]; 81% in assay [4] (setting [13]); 100% in assay [4] (setting [14]). Besides, in assay [4] (H69AR cells + 2 uM doxorubicin), the differential viability (reversal) was 18.9% (inactive). In addition, the values for the inhibition in assay [5] and in [6] were -5.34% (inactive) and -1.45% (inactive), respectively.
On to `O=C(CN1CCN(Cc2ccc3c(c2)OCO3)CC1)N1CCc2[nH]c3ccc(F)cc3c2C1`, for which the viability is 96% (inactive) in assay [1], 58.8% (inactive) in assay [2], 61.4% in assay [4] (setting [13]) and 52.5% in assay [4] (setting [14]). Also, the differential viability (reversal) in assay [4] (H69AR cells + 2 uM doxorubicin) was -8.87% (inactive). In addition, the inhibition in assay [5] is -2.13% (inactive); in assay [6] it was -6% (inactive).
As for `Cc1cc(=O)[nH]c(SCc2nc3ncccn3c2Br)n1`, the viability in assay [1] was 108% (inactive); in assay [2], 78.4% (inactive); in assay [3] it was 88.9% (inactive); in [4] (setting [13]), 91.8%; in assay [4] (setting [14]), 88.9%. For the same molecule, in [4] (H69AR cells + 2 uM doxorubicin), the differential viability (reversal) is -2.9% (inactive). Besides, the inhibition in [5] was -4.81% (inactive); in assay [6] it was -3.44% (inactive).
In the case of `CCOC(=O)c1ccccc1NC1c2ccccc2C(=O)N1C1CCN(C(=O)OCC)CC1` (stereo unspecified), the viability in [1] is 126% (inactive); in [2], 76.2% (inactive); in [3] it was 80.5% (inactive); in [4] (setting [13]) it was 42.9%; in [4] (setting [14]) it was 80.5%; in assay [10], 50.3% (inactive). For the same molecule, in assay [11], the viability is 46.2% (inactive). For the same molecule, the differential viability (reversal) in assay [4] (H69AR cells + 2 uM doxorubicin) was 37.6% (inactive). Further, the inhibition was -4.13% (inactive) in [5], -3.17% (inactive) in [6] and 1.9% (inactive) in [12]. In addition, the growth inhibition in [7] was 3.84% (inactive); in assay [8], 4.88% (inactive). Further, the viability increase in assay [9] is -7.16% (inactive).
